Measured values as given in PubChem BioAssay (Tox21).
Values joined by “and” are separate entries in the source; they are usually repeats but may differ in a detail not shown here. Identical values can stand only once. Records with an inconclusive call do not appear. Active and inactive are the calls of the source. Calls come from the whole dose curve; as a rule, active = well fitted cell-killing curve with a large enough effect in the repeat runs; inconclusive = weak or mixed curves, or effect the other way; inactive = flat fitted curve, though single readings scatter.
% is set by controls: 0 for no effect and ±100 for the full control effect; potency is the fitted concentration of half-maximal effect.

Experiment: cAMP Responsive Elements (CRE) small molecule antagonists, cell-based qHTS assay: qHTS cell viability counter screen (AID 2060913); note: nearly all actives have a fitted effect of over 40% in size
Conditions: CRE-bla HEK293T viability, CellTiter-Glo luminescence, 5 h; series mostly up to 92.4 µM; viability change, negative = cytotoxic: at the top concentration
In short: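 CRE-bla HEK293T cells (2,000/well, 18 h) given compound plus NKH477 0.25 uM final for 3 h at 37C; viability counter-screen by CellTiter-Glo luminescence in same wells after 30 min.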
With `CCN(CC)c1nc(C)cc(OP(=S)(OC)OC)n1` the “viability change, negative = cytotoxic” value was -5.46% (inactive).
For `O=[N+]([O-])c1ccc(O)c([N+](=O)[O-])c1`, the Potency was 54.5 µM (active).
With `COP(=S)(OC)Oc1ccc(S(=O)(=O)N(C)C)cc1` the Potency was “inactive”.
In the case of `COP(N)(=S)Oc1ccccc1C(=O)OC(C)C` (stereo not given), the “viability change, negative = cytotoxic” value is reported as 7.77% (inactive).
For `COC1=CC(=O)O[C@@H](CCc2ccccc2)C1`, the “viability change, negative = cytotoxic” value was 7.6% (inactive).
With `C[C@@H]1CN(C2CCC(C#N)(c3ccc(F)cc3)CC2)CC[C@]1(C(=O)O)c1ccccc1` (stereo not given in full) the “viability change, negative = cytotoxic” value was -0.932% [at 42.5 µM] (inactive).
In the case of `c1ccc(-c2cccc(-c3ccccc3)c2)cc1`, the Potency is reported as “inactive”.
In the case of `O=[N+]([O-])c1ccc2c3c(cccc13)CC2`, the “viability change, negative = cytotoxic” value is reported as 2.31% (inactive).
With `CN=CNc1ccc(C)cc1C` the “viability change, negative = cytotoxic” value was 4.89% (inactive).
With `CCOP(=O)(OCC)OCC` the “viability change, negative = cytotoxic” value was -0.435% (inactive).
For `CCCN(CCC)c1c([N+](=O)[O-])cc(S(N)(=O)=O)cc1[N+](=O)[O-]`, the Potency was 43 µM (active).
In the case of `NC(=S)C(N)=S`, the “viability change, negative = cytotoxic” value is reported as -10.2% (inactive).
In the case of `CCOC(=O)c1cncn1C(C)c1ccccc1` (stereo not given), the “viability change, negative = cytotoxic” value is reported as 0.0916% [at 42.5 µM] (inactive).
For `COc1ccc2c(c1OC)CN1CCc3cc4c(cc3C1C2)OCO4` (stereo not given), the “viability change, negative = cytotoxic” value was -4.17% [at 42.5 µM] (inactive).
For `C=Cc1cccc(CCl)c1`, the “viability change, negative = cytotoxic” value was 6.46% [at 240 µM] (inactive).
With `C=CCN1C[C@H](C)N([C@H](c2ccc(C(=O)N(CC)CC)cc2)c2cccc(OC)c2)C[C@H]1C` the “viability change, negative = cytotoxic” value was -1.48% [at 42.5 µM] (inactive).
With `CCNP(=S)(OC)O/C(C)=C/C(=O)OC(C)C` (stereo not given) the “viability change, negative = cytotoxic” value was -8.51% (inactive).
With `CCNS(=O)(=O)C(F)(F)C(F)(F)C(F)(F)C(F)(F)C(F)(F)C(F)(F)C(F)(F)C(F)(F)F` the “viability change, negative = cytotoxic” value was 8.62% (inactive).
In the case of `C#CCOC(C(=O)OCCN(C)C)(c1ccccc1)c1ccccc1`, the “viability change, negative = cytotoxic” value is reported as 4% [at 42.5 µM] (inactive).
With `CS(=O)(=O)c1ccc(C(=O)C2C(=O)CCCC2=O)c([N+](=O)[O-])c1` the “viability change, negative = cytotoxic” value was 2.04% (inactive).
In the case of `COc1ccc2c(C(=O)c3ccc(Cl)cc3)c(C)n(CC(=O)O)c2c1`, the “viability change, negative = cytotoxic” value is reported as -5.21% [at 42.5 µM] (inactive).
With `FC(F)OC(F)(F)C(F)Cl` (stereo not given) the “viability change, negative = cytotoxic” value was 3.37% (inactive).
For `ClC(Cl)C(Cl)Cl`, the “viability change, negative = cytotoxic” value was 1.76% (inactive).
In the case of `COc1cc(OC)c(OC)cc1C=O`, the “viability change, negative = cytotoxic” value is reported as 4.09% (inactive).
With `OC(c1ccc(Cl)cc1)(c1ccc(Cl)cc1)c1cccnc1` the “viability change, negative = cytotoxic” value was -11% (inactive).
For `CCc1ccccc1C`, the “viability change, negative = cytotoxic” value was 13.6% (inactive).
For `CSc1ccc(C(=O)C(C)(C)N2CCOCC2)cc1`, the “viability change, negative = cytotoxic” value was -11.8% (inactive).
With `Nc1n[nH]c(N)n1` the “viability change, negative = cytotoxic” value was 2.01% (inactive).
In the case of `O=C1CCCN1`, the Potency is reported as “inactive”.
In the case of `O=[N+]([O-])c1ccc(Cl)c([N+](=O)[O-])c1`, the Potency is reported as 27.7 µM (active) and 57 µM (active).
In the case of `CC(C=O)Cc1ccc2c(c1)OCO2` (stereo not given), the “viability change, negative = cytotoxic” value is reported as -7.51% (inactive).
In the case of `C#CC(C)(C)O`, the “viability change, negative = cytotoxic” value is reported as -8.3% (inactive).
With `O=C1c2ccccc2C(=O)C1C(=O)C(c1ccccc1)c1ccccc1` the “viability change, negative = cytotoxic” value was 0.388% [at 42.5 µM] (inactive).
With `O=C1c2ccccc2C(=O)C1C(=O)C(c1ccccc1)c1ccc(Cl)cc1` (stereo not given) the “viability change, negative = cytotoxic” value was -15% (inactive).
For `C=CCOC(=O)C(C)(C)OC(=O)c1cc(-n2c(=O)cc(C(F)(F)F)n(C)c2=O)ccc1Cl`, the “viability change, negative = cytotoxic” value was 3.15% (inactive).
In the case of `CCCCCCCCCC(=O)O[C@H]1CC[C@H]2[C@@H]3CCC4=CC(=O)CC[C@@H]4[C@H]3CC[C@]12C`, the “viability change, negative = cytotoxic” value is reported as 1.26% [at 42.5 µM] (inactive).
In the case of `ClCCCN1CCN(c2cccc(Cl)c2)CC1`, the “viability change, negative = cytotoxic” value is reported as -2.15% [at 42.5 µM] (inactive).
In the case of `Cc1ccc2cc3c(ccc4ccccc43)c3c2c1CC3`, the “viability change, negative = cytotoxic” value is reported as -9.26% [at 42.5 µM] (inactive).
For `CCCN(CCC)c1c([N+](=O)[O-])cc(C(C)C)cc1[N+](=O)[O-]`, the Potency was “inactive”.
For `CCOCN(C(=O)CCl)c1c(C)cccc1CC`, the Potency was “inactive”.
